This note sets out measurements from PubChem BioAssay AID602143 (Vanderbilt Specialized Chemistry Center, 2011).

Values without a mark were called inactive. Activity calls are given as the source filed them. Rule as the data show it: active = remaining activity below about 50%; inactive = the rest.

This assay deals with Phospholipase D2 (Homo sapiens) (UniProt O14939). The experiment in a line: cellular phospholipase D2 activity inhibition – cell-based, HEK293, single concentration (AID 602143).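 Also: tested at 200 nM.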 The following applies: HEK293 cellular PLD2 activity, percent of control; hits give low values.
Sequence of Phospholipase D2 (Homo sapiens) (O14939 whole entry, looked up): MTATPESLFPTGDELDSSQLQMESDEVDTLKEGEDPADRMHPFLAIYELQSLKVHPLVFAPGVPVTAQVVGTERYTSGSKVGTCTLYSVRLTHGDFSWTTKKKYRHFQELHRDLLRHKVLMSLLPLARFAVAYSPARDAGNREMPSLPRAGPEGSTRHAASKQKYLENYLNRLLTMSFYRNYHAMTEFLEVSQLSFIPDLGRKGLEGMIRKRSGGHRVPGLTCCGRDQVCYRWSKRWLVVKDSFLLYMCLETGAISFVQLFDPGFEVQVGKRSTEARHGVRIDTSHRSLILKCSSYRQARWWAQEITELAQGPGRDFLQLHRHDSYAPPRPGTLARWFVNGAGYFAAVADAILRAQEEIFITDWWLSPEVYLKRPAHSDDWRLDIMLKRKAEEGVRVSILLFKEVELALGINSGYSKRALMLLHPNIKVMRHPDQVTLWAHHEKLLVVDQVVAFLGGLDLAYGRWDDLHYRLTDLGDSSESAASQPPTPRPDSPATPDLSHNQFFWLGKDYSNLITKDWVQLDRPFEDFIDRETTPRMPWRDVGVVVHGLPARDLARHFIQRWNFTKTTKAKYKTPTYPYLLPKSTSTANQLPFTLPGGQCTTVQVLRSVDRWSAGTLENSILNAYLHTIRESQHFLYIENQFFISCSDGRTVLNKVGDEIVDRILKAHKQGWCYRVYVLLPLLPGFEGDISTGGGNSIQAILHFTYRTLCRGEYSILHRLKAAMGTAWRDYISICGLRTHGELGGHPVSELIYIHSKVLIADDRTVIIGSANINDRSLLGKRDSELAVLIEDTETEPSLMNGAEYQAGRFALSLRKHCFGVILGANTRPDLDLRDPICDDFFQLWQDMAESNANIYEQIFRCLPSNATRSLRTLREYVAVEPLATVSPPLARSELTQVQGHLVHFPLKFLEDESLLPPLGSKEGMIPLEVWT
Sequence of Phospholipase D2 (Homo sapiens) (O14939 whole entry, looked up): as above
As to `CS(=O)(=O)N1CC2(CCN(CCNC(=O)c3ccc4ccccc4c3)CC2)c2ccccc21`, the remaining activity is 84.2%. As for `Cc1ccc(C(=O)N[C@@H](C)CN2CCC(n3c(=O)[nH]c4ccc(F)cc43)CC2)cc1`, the remaining activity is 64%. The value for `O=C(NCCN1CCC(C(=O)NCCc2ccccn2)CC1)c1ccc2ccccc2c1` was 100%; that for `O=C(NCCN1CCC(n2c(=O)[nH]c3ccccc32)CC1)c1cccc2cccnc12` was 74.2%.

On to `O=C(NCCN1CCN(c2ccncc2)CC1)c1cc2cc(F)ccc2[nH]1`, for which the remaining activity is 65.5%.

With `C[C@@H](CN1CCC2(CC1)CN(S(C)(=O)=O)c1ccccc12)NC(=O)c1cnc2ccccc2c1`, the remaining activity was 136%.

For the molecule `Cc1cccc(NC(=O)NCCN2CCC(n3c(=O)[nH]c4ccccc43)CC2)c1`, the remaining activity is 111%. For `Cn1c(C2CCN(CCN)CC2)nc2ccccc21` (tested in a mixture with another compound), the remaining activity is 117%.

As to `O=C(NCCN1CCN(c2ccncc2)CC1)c1c2ccccc2cc2ccccc12`, the remaining activity is 127%. `C[C@@H](CN1CC=C(n2c(=O)[nH]c3ccccc32)CC1)NC(=O)[C@H]1C[C@@H]1c1ccccc1`: the remaining activity is 74.4%. For the molecule `O=C(NCCN1CCN(c2ccccn2)CC1)c1ccc(C(F)(F)F)cc1`, the remaining activity is 117%.

For `O=C(N[C@@H](Cc1ccccc1)CN1CCC(n2c(=O)[nH]c3ccccc32)CC1)c1ccc2ccccc2c1`, the remaining activity is 96.7%. For the molecule `COc1cccc(N2CCN(CCNC(=O)c3ccc(C)cc3)CC2)c1`, the remaining activity was 97.6%.

As for `O=C(NCCN1CCC(n2c(=O)[nH]c3ccccc32)CC1)C1CCc2ccccc2C1` (configuration not stated), the remaining activity was 103%. As for `O=c1[nH]c2ccccc2n1C1CCN(CCNS(=O)(=O)c2cc(Cl)ccc2Cl)CC1`, the figure is 68.8%; as for `C[C@@H](CN1CCC2(CC1)CN(S(C)(=O)=O)c1ccccc12)NC(=O)c1ccc2ccccc2c1`, 115%. In the case of `O=C(NCCN1CCC(c2nc3ccccc3[nH]2)CC1)C1CC1c1ccccc1` (configuration not stated), the remaining activity was 95.6%. In the case of `O=C(NCCN1CCC(n2c(=O)[nH]c3ccccc32)CC1)C1CCCCCC1`, the remaining activity was 104%. `O=c1[nH]c2ccccc2n1C1CCN(CCNS(=O)(=O)c2ccc(F)cc2)CC1`: the remaining activity is 75.9%. Consider `CC(C(=O)NCCN1CCN(c2ccncc2)CC1)(c1ccccc1)c1ccccc1`, for which the remaining activity is 110%. Regarding `O=C(NCCN1CCN(c2ccccn2)CC1)c1ccc(F)cc1`, the remaining activity was 101%. As for `CS(=O)(=O)N1CC2(CCN(CCNC(=O)c3cnc4ccccc4c3)CC2)c2ccccc21`, the figure is 83.7%. Regarding `O=C(NCCN1CCC(n2c(=O)[nH]c3ccccc32)CC1)c1cnc2ccccc2n1`, the remaining activity is 87.4%. Turning to `O=C(NCCN1CC=C(n2nnc3cc(C(F)(F)F)ccc32)CC1)c1cnc2ccccc2c1`, the remaining activity was 114%.

For `O=C(NCCN1CCC(n2c(=O)[nH]c3ccccc32)CC1)c1cscn1`, the remaining activity is 57.9%. The value for `O=c1[nH]c2ccccc2n1C1CCN(CCNC(=S)Nc2cccc3ccccc23)CC1` was 100%; that for `O=C(c1ccc2ccccc2c1)N1CCC2(CC1)C(=O)NCN2c1ccccc1` was 75.8%; that for `O=C(NCCN1CCC(n2c(=O)[nH]c3ccccc32)CC1)c1ncccn1` was 90.1%.

For `O=C(NCCN1CCC(n2c(=O)[nH]c3cc(I)ccc32)CC1)C1CC1c1ccccc1` (configuration not stated), the remaining activity was 57.2%.

Regarding `C[C@@H](CN1CCC(n2c(=O)[nH]c3ccc(F)cc32)CC1)NC(=O)c1ccc(Cl)cc1`, the remaining activity is 68.3%. `O=C(NCCN1CCC2(CCc3ccccc32)CC1)[C@H]1C[C@@H]1c1ccccc1`: the remaining activity is 99.8%. As for `O=C(NCCN1CCC(n2c(=O)[nH]c3ccccc32)CC1)Nc1cccc(C(F)(F)F)c1`, the remaining activity is 131%. As for `O=C(N[C@@H](Cc1ccccc1)CN1CCC(n2c(=O)[nH]c3ccccc32)CC1)c1ccc(F)c(F)c1`, the figure is 124%. As for `O=C(NCCN1CCN(c2ccncc2)CC1)c1ccccc1-c1ccccc1`, the remaining activity is 83.2%.

`O=C(NCCN1CCC2(CC1)CNc1ccccc12)c1cnc2ccccc2c1`: the remaining activity was 90%. As for `C[C@@H](CN1CCC(n2c(=O)[nH]c3ccccc32)CC1)NC(=O)CSc1ccccc1`, the figure is 86.7%. The value for `C[C@H](CN1CCC(n2nnc3ccccc32)CC1)NC(=O)c1ccc2ccccc2c1` was 48.2% (active).

A word on the remaining activity: it is the signal under treatment as a percentage of the control signal.
